# Measured values taken from the supplement of paper PMC8728848.
# This excerpt belongs to a sample that is enriched for the strongest signals.
# B1: AMA (Arum maculatun) (protein)
# chain: MAKLLLLLLLPAIVGLAVPRSAAAVGSNYMLSGETLNTDGRLTNGELTLIMQVDCNLVLYHGGWQSNTANNGRDCKLTLTDFGELVIKSGTGSTVWSSGSKQSMKGNYAAVVHPEGRLVIYGPSVFKINPSGAGLNGLPLRNIPLTNNMLFSGQVLYGDGTLSARNHKLVMQGDCNMVLYGGKYGWQSNTHGNGKYCFAMLTHKGELVIRDDDFKSVWSSKSSSKQGDYVFILQDDSLAIIYGPAVFSTGSKKMISMVTN
# Experiments:
# Assay in all cases: glycan array binding signal (z-score within array); higher = stronger binding
# Settings in all cases: glycan notation: IUPAC condensed, linker removed
# [1] = biological target: Gal3S6S(b1-4)GlcNAc
# Summary of the method: (§1)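 The Consortium for Functional Glycomics database supplied 3228 glycan arrays, of which those lacking an available protein sequence were dropped. The binding signal, a within-array Z-score, was averaged across arrays of the same protein sequence and across linkers. Negative scores can be read as non-binding.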
# [2] = biological target: GalNAc(a1-3)GalNAc
# Summary of the method: as §1
# [3] = biological target: GalNAc(b1-4)Gal(b1-4)Glc
# Summary of the method: as §1
# [4] = biological target: GalNAc3S(b1-4)GlcNAc
# Summary of the method: as §1
# [5] = biological target: GalNAc3S(b1-4)GlcNAc3S
# Summary of the method: as §1
# [6] = biological target: GalNAc3S(b1-4)[Fuc(a1-3)]GlcNAc
# Summary of the method: as §1
# [7] = biological target: GlcNAc(a1-4)Gal(b1-4)GlcNAc(b1-3)Gal(b1-4)GlcNAc
# Summary of the method: as §1
# [8] = biological target: GlcNAc(a1-4)Gal(b1-4)GlcNAc(b1-3)Gal(b1-4)[Fuc(a1-3)]GlcNAc(b1-3)Gal(b1-4)[Fuc(a1-3)]GlcNAc
# Summary of the method: as §1
# [9] = biological target: GlcNAc(b1-2)Man(a1-3)[GlcNAc(b1-2)Man(a1-6)]Man(b1-4)GlcNAc(b1-4)GlcNAc
# Summary of the method: as §1
# [10] = biological target: GlcNAc(b1-2)[GlcNAc(b1-4)]Man(a1-3)[GlcNAc(b1-2)Man(a1-6)]Man(b1-4)GlcNAc(b1-4)GlcNAc
# Summary of the method: as §1
# [11] = biological target: GlcNAc(b1-3)Gal
# Summary of the method: as §1
# [12] = biological target: GlcNAc(b1-3)Gal(b1-4)GlcNAc(b1-2)Man(a1-3)[GlcNAc(b1-3)Gal(b1-4)GlcNAc(b1-2)Man(a1-6)]Man(b1-4)GlcNAc(b1-4)[Fuc(a1-6)]GlcNAc
# Summary of the method: as §1
# [13] = biological target: GlcNAc6S(b1-3)Gal(b1-4)GlcNAc
# Summary of the method: as §1
# [14] = biological target: Kdn(a2-3)Gal(b1-3)GalNAc
# Summary of the method: as §1
# [15] = biological target: Man(a1-2)Man(a1-3)[Man(a1-2)Man(a1-6)]Man(a1-6)[Man(a1-3)[Man(a1-6)]Man(a1-6)]Man(b1-4)GlcNAc(b1-4)GlcNAc
# Summary of the method: as §1
# [16] = biological target: Man(a1-2)Man(a1-3)[Man(a1-6)]Man(a1-6)[Man(a1-2)Man(a1-3)]Man(b1-4)GlcNAc(b1-4)GlcNAc
# Summary of the method: as §1
# [17] = biological target: Man(a1-2)Man(a1-6)[Man(a1-3)]Man(a1-6)[Man(a1-2)Man(a1-2)Man(a1-3)]Man
# Summary of the method: as §1
# [18] = biological target: Man(a1-2)Man(a1-6)[Man(a1-3)]Man(a1-6)[Man(a1-2)Man(a1-2)Man(a1-3)]Man(b1-4)GlcNAc(b1-4)GlcNAc
# Summary of the method: as §1
# [19] = biological target: Man(a1-3)[Man(a1-6)]Man(a1-6)[Man(a1-2)Man(a1-3)]Man(b1-4)GlcNAc(b1-4)GlcNAc
# Summary of the method: as §1
# [20] = biological target: Man(a1-3)[Man(a1-6)]Man(a1-6)[Man(a1-3)]Man(b1-4)GlcNAc(b1-4)GlcNAc
# Summary of the method: as §1
# [21] = biological target: Man(a1-3)[Man(a1-6)]Man(b1-4)GlcNAc(b1-4)GlcNAc
# Summary of the method: as §1
# [22] = biological target: Neu5Ac(a2-3)Gal(b1-3)GlcNAc(b1-3)Gal(b1-3)GlcNAc
# Summary of the method: as §1
# [23] = biological target: Neu5Ac(a2-3)Gal(b1-3)[Fuc(a1-4)]GlcNAc
# Summary of the method: as §1
# [24] = biological target: Neu5Ac(a2-3)Gal(b1-3)[Fuc(a1-4)]GlcNAc(b1-3)Gal(b1-4)[Fuc(a1-3)]GlcNAc
# Summary of the method: as §1
# [25] = biological target: Neu5Ac(a2-3)Gal(b1-3)[Neu5Ac(a2-3)Gal(b1-4)]GlcNAc
# Summary of the method: as §1
# [26] = biological target: Neu5Ac(a2-6)Gal(b1-4)GlcNAc(b1-2)Man(a1-3)[GlcNAc(b1-2)Man(a1-6)]Man(b1-4)GlcNAc(b1-4)GlcNAc
# Summary of the method: as §1
# [27] = biological target: Neu5Ac(a2-6)Gal(b1-4)GlcNAc(b1-2)Man(a1-3)[Neu5Ac(a2-6)Gal(b1-4)GlcNAc(b1-2)Man(a1-6)]Man(b1-4)GlcNAc(b1-4)[Fuc(a1-6)]GlcNAc
# Summary of the method: as §1
# [28] = biological target: Neu5Gc(a2-8)Neu5Gc(a2-3)Gal(b1-4)GlcNAc
# Summary of the method: as §1
# [29] = biological target: Neu5Gc(a2-8)Neu5Gc(a2-3)Gal(b1-4)GlcNAc(b1-3)Gal(b1-4)GlcNAc
# Summary of the method: as §1
# [30] = biological target: Neu5Gc(a2-8)Neu5Gc(a2-6)Gal(b1-4)GlcNAc
# Summary of the method: as §1
# [31] = biological target: Neu5Gc(b2-6)Gal(b1-4)GlcNAc
# Summary of the method: as §1
binder,measurement,setting,value
B1,glycan array binding signal (z-score),[1],-0.213
same,glycan array binding signal (z-score),[2],-0.209
same,glycan array binding signal (z-score),[3],-0.203
same,glycan array binding signal (z-score),[4],-0.22
same,glycan array binding signal (z-score),[5],-0.217
same,glycan array binding signal (z-score),[6],-0.216
same,glycan array binding signal (z-score),[7],-0.205
same,glycan array binding signal (z-score),[8],-0.201
same,glycan array binding signal (z-score),[9],6.01
same,glycan array binding signal (z-score),[10],7.69
same,glycan array binding signal (z-score),[11],-0.211
same,glycan array binding signal (z-score),[12],2.21
same,glycan array binding signal (z-score),[13],-0.202
same,glycan array binding signal (z-score),[14],-0.207
same,glycan array binding signal (z-score),[15],3.87
same,glycan array binding signal (z-score),[16],3.3
same,glycan array binding signal (z-score),[17],-0.213
same,glycan array binding signal (z-score),[18],4.91
same,glycan array binding signal (z-score),[19],8.56
same,glycan array binding signal (z-score),[20],4.09
same,glycan array binding signal (z-score),[21],3.64
same,glycan array binding signal (z-score),[22],-0.204
same,glycan array binding signal (z-score),[23],-0.218
same,glycan array binding signal (z-score),[24],-0.226
same,glycan array binding signal (z-score),[25],0.441
same,glycan array binding signal (z-score),[26],0.845
same,glycan array binding signal (z-score),[27],0.863
same,glycan array binding signal (z-score),[28],-0.22
same,glycan array binding signal (z-score),[29],-0.215
same,glycan array binding signal (z-score),[30],-0.211
same,glycan array binding signal (z-score),[31],-0.21
